Measured values from PubChem BioAssay (Tox21).
Results filed as inconclusive are left out. A call without a number means that no potency is given here. Unmarked numbers belong to inactive results. Active and inactive are the calls of the source. Calls follow the shape of the dose curve; as a rule, active = well fitted cell-killing curve with a large enough effect in the repeat runs; inconclusive = weak or mixed curves, or effect the other way; inactive = flat fitted curve, though single readings scatter.

Tests used:
[1] = cAMP Responsive Elements (CRE) small molecule antagonists, cell-based qHTS assay: qHTS cell viability counter screen (AID 2060913); also: nearly all actives have a fitted effect of over 40% in size
Summary of the method: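 Cytotoxicity read in the same wells as the CRE-bla HEK293T antagonist assay: after 3 h compound with 0.25 uM NKH477 final and 2 h beta-lactamase substrate, CellTiter-Glo luminescence measured.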

[2] = cAMP Responsive Elements (CRE) small molecule agonists, cell-based qHTS assay: qHTS cell viability counter screen (AID 2060914); also: nearly all actives have a fitted effect of over 50% in size
Summary of the method: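 In the same wells as the reporter read, viability of CRE-bla HEK 293T cells was quantified by CellTiter-Glo luminescence after a 3 h compound exposure.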

SMILES	Potency [1]	Potency [2]	viability change, negative = cytotoxic [1]	activity change, negative = cytotoxicity [2]
CCCCCCCCCCOC(C)=O	inactive	inactive	–	–
Cc1ccc(C(=O)Oc2ccc(C(O)CNC(C)(C)C)cc2OC(=O)c2ccc(C)cc2)cc1 (centres undefined)	inactive	inactive	–	–
C/C=C(\C)C=O	inactive	inactive	–	–
N=c1ccn2c(n1)O[C@H]1[C@H](O)[C@@H](CO)O[C@H]12	inactive	inactive	–	–
C=C(C)C1CCC(C)(O)CC1 (centres undefined)	inactive	inactive	–	–
BrC(Br)C(Br)Br	inactive	inactive	–	–
CC(C(=O)O)c1ccc2c(c1)CC(=O)c1ccccc1S2 (centres undefined)	inactive	inactive	–	–
Cc1cccc(C)c1	inactive	inactive	–	–
O=C(O)Cn1c(C(=O)Nc2nc(-c3ccccc3Cl)cs2)cc2ccccc21	inactive	inactive	–	–
CCCCCCCC/C=C/C(=O)O	inactive	inactive	–	–
N#CC1(N)CCCCC1	inactive	inactive	–	–
O=C(O)c1ccc([N+](=O)[O-])cc1	inactive	inactive	–	–
CC(C)CC(=O)CC(C)CC(C)C (centres undefined)	inactive	inactive	–	–
CN(C)CCOC(c1ccccc1)c1ccccc1	inactive	inactive	–	–
CCCCOC(=O)COc1ccc(Cl)cc1Cl	inactive	inactive	–	–
CC(C)NC[C@@H](O)COc1cccc2ccccc12	inactive	inactive	–	–
CC(C)=CCC/C(C)=C/COC=O	inactive	inactive	–	–
C[N+](C)(C)CC[N+]1(C)Cc2c(Cl)c(Cl)c(Cl)c(Cl)c2C1	inactive	inactive	–	–
CCCCCCCCCCCCCCC[C@H](O)[C@@H](N)CO	inactive	inactive	–	–
CC(C)(O)c1coc(S(=O)(=O)NC(=O)Nc2c3c(cc4c2CCC4)CCC3)c1	inactive	inactive	–	–
CCOC(=O)[C@@](C)(N)Cc1ccc(O)c(O)c1	inactive	inactive	–	–
CN(CCOc1ccc(CC2SC(=O)NC2=O)cc1)c1ccccn1 (centres undefined)	inactive	inactive	–	–
C=CCOC(=O)/C=C\C(=O)OCC=C	inactive	inactive	–	–
CCCc1ccccc1O	inactive	inactive	–	–
CC(C)(C)OC=O	inactive	inactive	–	–
C=CCN1C[C@H](C(=O)N(CCCN(C)C)C(=O)NCC)C[C@@H]2c3cccc4[nH]cc(c34)C[C@H]21	inactive	inactive	–	–

SMILES	Potency [1]	Potency [2]	viability change, negative = cytotoxic [1]	activity change, negative = cytotoxicity [2]
CC(C)CCCCCCCOC(=O)CCCCC(=O)OCCCCCCCC(C)C	inactive	inactive	–	–
CN(N=O)C(=O)N[C@@H]1[C@@H](O)[C@H](O)[C@@H](CO)O[C@@H]1O	inactive	inactive	–	–
CCOC(=O)COc1ccc2c(C)c(CCN(CC)CC)c(=O)oc2c1Cl	inactive	inactive	–	–
CCCCCCCCO	inactive	inactive	–	–
O=C(C(=O)c1ccco1)c1ccco1	inactive	inactive	–	–
C/C=C/C=C/CCCCCCCO	inactive	inactive	–	–
COc1ccc(CCC(=O)c2c(O)cc(O[C@@H]3O[C@H](CO)[C@@H](O)[C@H](O)[C@H]3O[C@@H]3O[C@@H](C)[C@H](O)[C@@H](O)[C@H]3O)cc2O)cc1O	inactive	inactive	–	–
COC(=O)CC(C(C)=O)C(=O)OC (centres undefined)	inactive	inactive	–	–
NC(=O)c1ccc([N+](=O)[O-])cc1Cl	inactive	inactive	–	–
O=C1OC2(c3ccccc31)c1cc(Br)c(O)c(Br)c1Oc1c2cc(Br)c(O)c1Br	inactive	inactive	–	–
CC1CCc2c(N3CCC(O)CC3)c(F)cc3c(=O)c(C(=O)O)cn1c23 (centres undefined)	inactive	inactive	–	–
Cc1ccc(C)c(O)c1C	inactive	inactive	–	–
CC1CCC(C(C)CS)CC1S (centres undefined)	inactive	inactive	–	–
CCCCOCCOC(=O)COc1nc(Cl)c(Cl)cc1Cl	inactive	inactive	–	–
CCN(CC)C(C)CN1c2ccccc2Sc2ccccc21 (centres undefined)	inactive	inactive	–	–
CC(=O)[C@H]1[C@H](C#N)C[C@H]2[C@@H]3CC=C4C[C@@H](O)CC[C@]4(C)[C@H]3CC[C@@]21C	inactive	inactive	–	–
CC1=NN(c2ccccc2)C(=O)C1	inactive	inactive	–	–
O=C(c1ccccc1O)c1ccccc1O	inactive	inactive	–	–
O=C(O)c1nc(Cl)c(Cl)c(Cl)c1Cl	inactive	inactive	–	–
O=C1c2ccccc2C(=O)C1c1ccccc1	inactive	inactive	–	–
CC(C)OCCO	inactive	inactive	–	–
NNc1nncc2ccccc12	inactive	inactive	–	–
C=CC(=O)OCCOC(=O)C=C	inactive	inactive	–	–
C[C@@H](O)[C@H](N)C(=O)O	–	–	-1.62% [at 18.9 µM]	-10.8% [at 18.9 µM]
CCCCCCCC/C=C\CCCCCCCCCCCC(=O)O	inactive	inactive	–	–
CC(=O)OCc1ccc2c(c1)OCO2	inactive	inactive	–	–
